Activity calls are given as the source filed them. Calls come from the whole dose curve; as a rule, active = well fitted activation curve with a large enough effect; inconclusive = small, poorly fitted or top-dose-only effect; inactive = no such curve, though single readings can be large or run the other way.

Chain of Parathyroid hormone/parathyroid hormone-related peptide receptor (Homo sapiens) (Q03431 whole entry, looked up): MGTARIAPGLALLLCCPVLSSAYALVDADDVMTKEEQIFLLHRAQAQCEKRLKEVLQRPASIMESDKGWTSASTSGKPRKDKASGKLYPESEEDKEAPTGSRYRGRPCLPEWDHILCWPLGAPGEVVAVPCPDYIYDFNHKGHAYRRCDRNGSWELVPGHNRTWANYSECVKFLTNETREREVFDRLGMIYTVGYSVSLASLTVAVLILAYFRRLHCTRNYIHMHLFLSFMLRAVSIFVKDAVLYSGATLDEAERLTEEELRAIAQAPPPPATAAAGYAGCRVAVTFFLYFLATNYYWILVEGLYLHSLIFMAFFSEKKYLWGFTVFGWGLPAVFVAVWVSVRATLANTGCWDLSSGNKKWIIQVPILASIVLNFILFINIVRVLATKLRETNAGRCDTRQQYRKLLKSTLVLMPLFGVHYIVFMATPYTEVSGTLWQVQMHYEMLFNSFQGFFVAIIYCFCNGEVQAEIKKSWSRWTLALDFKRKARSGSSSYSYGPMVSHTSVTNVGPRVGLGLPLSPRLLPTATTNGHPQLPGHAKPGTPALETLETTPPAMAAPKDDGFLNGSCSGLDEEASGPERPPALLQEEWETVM

This assay concerns the target Parathyroid hormone/parathyroid hormone-related peptide receptor (Homo sapiens) (UniProt Q03431). The experiment in a line: qHTS for PTHR1 Agonists: Optimization Screen against the NCGC LOPAC library (AID 1347079). The note with it: HEK293 GP2 PTHR1 GloSensor cAMP luminescence, 1 h; series mostly up to 57.1 µM. The text has this:
The goal of the proposed studies is to discover new compounds that act as potent agonists on the parathyroid hormone receptor type-1 (PTHR1). The PTHR1 plays critical roles in maintaining blood calcium and phosphate levels, as well as in controlling bone remodeling. PTHR1 agonists could thus be useful for treating diseases such as hypoparathyroidism and osteoporosis. In the former disease, an agonist drug would help maintain normal blood calcium and phosphate levels under conditions of parathyroid hormone deficiency. In the latter disease, an agonist drug would stimulate new bone formation and thus reduce the risk of fracture, under conditions of bone fragility, as occurs in aging. We performed an optimization assay of the quantitative high-throughput screening (qHTS) for the parathyroid hormone receptor type-1 (PTHR1) against the NCGC LOPAC library collection of […] compounds using a unique HEK-293-derived cell line (GP2) that expresses the PTHR1 and a GloSensor cAMP reporter construct. Increase in signal (activation / agonist) is the desired outcome for compounds of interest. NIH Chemical Genomics Center [NCGC] NIH Molecular Libraries Probe Production Centers Network [MLPCN] MLPCN Grant: P01 DK011794 Assay Submitter (PI): Thomas Gardella PhD, Massachusetts General Hospital
Reagents / Controls: M-PTH (1-15) peptide hormone fragments was provided by the assay provider and was used as a control. Column 1 was treated with M-PTH titration (1:2 dilution) beginning with a final concentration of 10uM. Column 2 was treated with M-PTH final concentration of 10uM. Columns 3 and 4 were treated with DMSO only to assess background and noise signal. Assay Steps: Four microLiter of cells suspension was dispensed in a 1536-well assay plate at a final density of 3000 cells/well. The plates were incubated overnight, after which 4uL of 0.5mM of BloTium Luciferin plus 0.5mM IBMX was added. Next, the plate was incubated at 37C for 1hr before 23nL of compound (at various final concentrations from 40uM to 0.32uM) and control were added using a 1536-well array Kalypsys pin-tool. The treated plates were again incubated at 37C for another hour. Luminescence signal was obtained using the PerkinElmer ViewLux plate reader after 15min or room temperature incubation.
Background: Quantitative high-throughput screening tests each substance at several concentrations.
Turning to `CN1CCN(CC(=O)N2c3ccccc3C(=O)Nc3cccnc32)CC1`, the call was inactive.

Turning to `COc1ccc([C@@H]2Sc3ccccc3N(CCN(C)C)C(=O)[C@@H]2OC(C)=O)cc1`, the call was inactive. As to `CN/C(=C\[N+](=O)[O-])NCCSCc1ccc(CN(C)C)o1`, the compound was called inactive.

For `NC1=NCC2c3ccccc3Cc3ccccc3N12` (stereo not given), the outcome was inactive. On to `CC[N+](C)(C)c1cccc(O)c1`, for which the compound was called inactive.

For `COc1ccc(CN(CCN(C)C)c2ccccn2)cc1`, the compound was classed as inactive. For the compound `CCNC(=O)N1CCN(CCCC(c2ccc(F)cc2)c2ccc(F)cc2)CC1`, the result was inactive. `CC(C)(Oc1ccc(CCNC(=O)c2ccc(Cl)cc2)cc1)C(=O)O`: the outcome was inactive. In the case of `Cc1ccc(=O)n(-c2ccccc2)c1`, the compound was called inactive.

For `CN(C)C/C=C(/c1ccc(Br)cc1)c1cccnc1`, the compound was called inactive. Consider `Cc1ccc(S(=O)(=O)NC(=O)NN2CCCCCC2)cc1`, for which the compound was classed as inactive. In the case of `COc1cc(C(=O)OCCCN2CCCN(CCCOC(=O)c3cc(OC)c(OC)c(OC)c3)CC2)cc(OC)c1OC`, the compound was classed as inactive. As to `CC(N=C(NC#N)Nc1ccncc1)C(C)(C)C` (stereo not given), the call was inactive.

Turning to `Nc1c2c(nc3ccccc13)CCCC2O` (stereo not given), the compound was called inactive.

Take `O=C(O)CN(CCN(CC(=O)O)CC(=O)O)CCN(CC(=O)O)CC(=O)O`: the outcome was inactive. As to `CN1C(=O)CC[C@H]1c1cccnc1`, the compound was classed as inactive.

As for `CCN(CC)CCOCCOC(=O)C1(c2ccccc2)CCCC1`, the outcome was inactive. As to `C[C@]12CCC(=O)C=C1CC[C@@H]1[C@@H]2CC[C@@]2(C)[C@H]1CC[C@]2(O)C(=O)CO`, the result was inactive.

As for `CCCN(CCC)CCc1cccc2c1CC(=O)N2`, the compound was called inactive. In the case of `CO[C@@]1(NC(=O)CSCC#N)C(=O)N2C(C(=O)O)=C(CSc3nnnn3C)CS[C@@H]21` it was “inactive”; in that of `O=C1CC2(CCCC2)CC(=O)N1CCCCN1CCN(c2ncccn2)CC1`, “inactive”; in that of `N[C@@H](COP(=O)(O)O)C(=O)O`, “inactive”.

With `CC(=O)OC(C)C[N+](C)(C)C` (stereo not given), the call was inactive. In the case of `OC(CCN1CCCCC1)(c1ccccc1)C1CCCCC1` (stereo not given) it was “inactive”; in that of `Nc1nc(N)c2nc(-c3ccccc3)c(N)nc2n1`, “inactive”; in that of `COC(=O)[C@@H](N)Cc1ccc(O)c(O)c1`, “inactive”. Take `CCc1cccc(N(C)C(N)=Nc2cccc3ccccc23)c1`: the result was inactive. For `CCn1cc(C(=O)O)c(=O)c2cc3c(cc21)OCO3` the value was “inactive”; for `CCCN1C[C@H](CSC)C[C@@H]2c3cccc4[nH]cc(c34)C[C@H]21`, “inactive”; for `CN(C)CCN(Cc1cccs1)c1ccccn1`, “inactive”.

With `C=CCc1ccccc1OCC(O)CNC(C)C` (stereo not given), the compound was classed as inactive. For `CC(C)(C)c1ccc(C(=O)CCCN2CCC(OC(c3ccccc3)c3ccccc3)CC2)cc1`, the call was inactive. With `C[N+](C)(C)CCOC(N)=O`, the outcome was inactive. As to `NC(=O)N1c2ccccc2C=Cc2ccccc21`, the call was inactive. Consider `Fc1ccc(C(c2ccc(F)cc2)N2CCN(C/C=C/c3ccccc3)CC2)cc1`, for which the compound was called inactive. As to `Cc1nc2c([nH]1)c(=O)n(C)c(=O)n2Cc1ccco1`, the outcome was inactive.

For the compound `O=C1NCN(c2ccccc2)C12CCN(CCCC(c1ccc(F)cc1)c1ccc(F)cc1)CC2`, the compound was called inactive. `Cc1cccc(C)c1NC(=O)C(C)N` (stereo not given): the compound was classed as inactive. As for `CC(C(=O)O)c1ccc(CC2CCCC2=O)cc1` (stereo not given), the compound was classed as inactive.

On to `C(=C\c1ccccc1)/CN1CCN(C(c2ccccc2)c2ccccc2)CC1`, for which the outcome was inactive.

For the origin of these results see PubChem BioAssay (NCATS).
